Reference: PubChem BioAssay (NCATS)
Results filed as inconclusive are left out. Active and inactive are the calls of the source. Unless noted, calls follow the shape of the dose curve; as a rule, active = well fitted curve in the direction sought with a large enough effect; inconclusive = small, poorly fitted or top-dose-only effect, or another doubt; inactive = no such curve, though single readings can be large; an effect the other way counts as inactive or inconclusive. Where a SMILES comes first, the peptide text is derived from it.

Assays:
[1] = P-glycoprotein substrates identified in KB-3-1 adenocarcinoma cell line, qHTS therapeutic library screen (AID 1346986); also: nearly all actives have a fitted effect of over 60% in size
Summary of the method: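 Viability read by CellTiter-Glo after 72 h compound exposure in dose-response of KB-3-1 and KB-8-5-11 (P-gp-high) cells. Hits needed AC50 < 10 uM, >50% maximum response and curve class -1.1 to -2.4. Cherry-picks retested ± tariquidar, including pcDNA/MDR-19 HEK-293 pair.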

[2] = P-glycoprotein substrates identified in KB-8-5-11 adenocarcinoma cell line, qHTS therapeutic library screen (AID 1346987); also: nearly all actives have a fitted effect of over 65% in size; as to activity change, negative = cytotoxicity: series mostly up to about 44 µM; % is scaled to controls: 0 for no effect and ±100 for the full control effect
Summary of the method: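 Compounds are pinned in dose-response onto KB-8-5-11 cells (500 cells/well, colchicine-free medium) and left 72 h at 37 degree C. CellTiter-Glo luminescence then yields AC50 values.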

[3] = tested on: Zika virus NS2B-NS3 protease (unlinked complex); experiment: Primary screen GU Rhodamine qHTS for Zika virus inhibitors: Unlinked NS2B-NS3 protease assay (AID 1347159); also: nearly all actives have a fitted effect of over 60% in size; also: potency is read from the fitted curve at half-maximal effect; as to activity change, negative = inhibition: % is scaled to controls: 0 for no effect and ±100 for the full control effect
Summary of the method: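 In dose–response format, inhibition of unlinked protease (25 nM) was measured with 1.5 microM bis-peptide Rhodamine110 substrate. Aprotinin served as the intraplate control.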

[4] = tested on: Zika virus NS2B-NS3 protease (linked construct); experiment: Primary screen NINDS Rhodamine qHTS for Zika virus inhibitors (AID 1347160); also: nearly all actives have a fitted effect of over 55% in size; also: potency is read from the fitted curve at half-maximal effect
Summary of the method: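 Each compound, titrated, sat 15 min with 25 nM linked protease before 1.5 microM Rhodamine110 substrate went in. Fluorescence gain over the next 15 min, in pH 8.0 Tris with Tween 20, gave Hill-fitted curves.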

[5] = biological target: Peroxisome proliferator-activated receptor alpha (Homo sapiens) (UniProt Q07869); experiment: qHTS assay for small molecule agonists of the peroxisome proliferator-activated receptor alpha (PPARalpha) signaling pathway (AID 651778); conditions: PathHunter PPARalpha complementation, chemiluminescence, 6 h; hits give high values; also: % of control where 0% means no effect
Summary of the method: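 Chemiluminescence from complemented enzyme reported PPARalpha activation in cells after 6 hr of compound treatment at 37 C. The detection reagent was incubated for 60 min at room temperature, and compounds were scored as agonists.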

[6] = biological target: Nuclear receptor ROR-gamma (Homo sapiens) (UniProt P51449); experiment: qHTS assay for small molecule antagonists of the retinoid-related orphan receptor gamma (ROR-gamma) signaling pathway (AID 651802);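 also: CHO cells with doxycycline-induced ROR-gamma expression; luciferase reporter luminescence driven by ROR response element; series mostly up to about 92 µM; % is scaled to controls: 0 for no effect and ±100 for the full control effect; nearly all actives have a fitted effect of over 60% in size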
Summary of the method: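 Luminescence (One-Glo, 30 min RT) measured 16 h after compound addition and doxycycline induction at 37C. Reporter: RORE-luciferase under TET-inducible ROR-gamma in CHO cells.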

[7] = qHTS assay for small molecule agonists of the antioxidant response element (ARE) signaling pathway measured by Nrf2-dependant transcriptional activity (AID 720636; active = well fitted curve in the direction sought with a large enough effect in the repeat runs; an effect the other way counts as inactive or inconclusive;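 also: HepG2 cells with an ARE-driven luciferase reporter; % of control where 0% means no effect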)
Summary of the method: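 We exposed ARE-luc HepG2 cells, seeded in assay medium with 1% dialyzed FBS and allowed 6 hr to adhere, to test compounds overnight (16 hr, 37 C) before measuring luciferase with ONE-Glo.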

[8] = qHTS assay for small molecule antagonists of the retinoid-related orphan receptor gamma (ROR-gamma) signaling pathway - cell viability counter screen (AID 720652; active = well fitted curve in the direction sought with a large enough effect in the repeat runs; an effect the other way counts as inactive or inconclusive;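 also: CHO reporter cells with doxycycline-induced ROR-gamma expression; series mostly up to about 92 µM; compound exposure lasted 16 hr before ATP read; % is scaled to controls: 0 for no effect and ±100 for the full control effect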)
Summary of the method: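 Cytotoxicity counter screen: intracellular ATP (CellTiter-Glo luminescence) measured in the doxycycline-induced CHO RORE-luciferase reporter line after 16 hr compound exposure at 37 C, 5% CO2.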

[9] = qHTS assay for small molecule agonists of the antioxidant response element (ARE) signaling pathway measured by Nrf2-dependant transcriptional activity - cell viability counter screen (AID 720653; active = well fitted curve in the direction sought with a large enough effect in the repeat runs; an effect the other way counts as inactive or inconclusive; also: % is scaled to controls: 0 for no effect and ±100 for the full control effect); conditions: ARE-bla HepG2 viability, CellTiter-Glo ATP luminescence, 16 h; hits give low values
Summary of the method: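 Cytotoxicity counter screen: intracellular ATP quantified by CellTiter-Glo luminescence in the same ARE-bla HepG2 plates, after 16 h compound exposure and a 2 h beta-lactamase substrate step.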

[10] = qHTS assay for cell viability of HEK293 cells (AID 743288); conditions: ATP luminescence (CellTiter-Glo), 18 h, hits give low values; also: % is scaled to controls: 0 for no effect and ±100 for the full control effect; nearly all actives have a fitted effect of over 50% in size
Summary of the method: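 Viable-cell counts were inferred from luciferase-based ATP content in HEK293 cells seeded at 2,000/well, pre-incubated ≥5 h, then dosed with DMSO-solubilised compounds for 18 h at 37 C.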

[11] = qHTS assay for cell viability of the p53RE-bla HCT-116 cell line (AID 743292); also: % is scaled to controls: 0 for no effect and ±100 for the full control effect; nearly all actives have a fitted effect of over 55% in size
Summary of the method: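 In this qHTS counter-screen, metabolically competent p53RE-bla HCT-116 cells were counted via their ATP content. Compounds were applied for 16 h at 37 C and luciferase-coupled luminescence was measured.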

Nuclear receptor ROR-gamma (Homo sapiens), sequence (P51449 whole entry, looked up): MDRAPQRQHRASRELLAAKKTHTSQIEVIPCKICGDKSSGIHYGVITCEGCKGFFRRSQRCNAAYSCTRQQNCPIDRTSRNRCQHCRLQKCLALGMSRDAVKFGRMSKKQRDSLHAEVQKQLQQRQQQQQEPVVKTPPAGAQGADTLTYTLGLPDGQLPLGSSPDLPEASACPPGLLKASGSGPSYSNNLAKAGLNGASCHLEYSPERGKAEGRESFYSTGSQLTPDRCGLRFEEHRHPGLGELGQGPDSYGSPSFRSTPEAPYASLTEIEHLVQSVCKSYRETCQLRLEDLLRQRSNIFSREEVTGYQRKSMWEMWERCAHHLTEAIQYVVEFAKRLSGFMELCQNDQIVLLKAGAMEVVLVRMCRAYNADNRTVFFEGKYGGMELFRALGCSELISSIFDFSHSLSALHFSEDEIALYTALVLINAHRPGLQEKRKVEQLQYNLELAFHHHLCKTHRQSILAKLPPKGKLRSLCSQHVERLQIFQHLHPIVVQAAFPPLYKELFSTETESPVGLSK
Peroxisome proliferator-activated receptor alpha (Homo sapiens), sequence (Q07869 whole entry, looked up): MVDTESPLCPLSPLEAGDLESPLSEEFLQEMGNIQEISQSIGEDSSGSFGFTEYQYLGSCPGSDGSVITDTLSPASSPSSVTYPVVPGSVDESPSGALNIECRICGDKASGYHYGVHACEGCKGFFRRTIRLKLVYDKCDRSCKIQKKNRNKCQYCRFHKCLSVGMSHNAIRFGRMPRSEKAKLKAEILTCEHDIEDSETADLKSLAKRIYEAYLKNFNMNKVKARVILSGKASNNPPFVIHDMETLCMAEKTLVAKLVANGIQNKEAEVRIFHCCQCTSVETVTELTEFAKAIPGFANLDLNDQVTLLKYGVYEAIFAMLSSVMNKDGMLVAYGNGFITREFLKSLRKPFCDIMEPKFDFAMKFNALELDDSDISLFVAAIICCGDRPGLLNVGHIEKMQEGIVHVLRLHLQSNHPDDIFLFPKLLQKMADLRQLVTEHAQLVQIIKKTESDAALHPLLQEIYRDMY

C=C1CC23CC(=O)C4C(CO)(CO)CCCC4(C)C2CCC1C3 (stereo not given)
inactive: Potency [1] | Potency [2] | Potency [3] | Potency [4]

CC1CCCCCCCc2cc(O)cc(O)c2C(=O)O1 (stereo not given)
active: Potency [3] 39.8 µM | Potency [4] 15.8 µM
inactive: Potency [1] | Potency [2]

COc1ccc(OC)c(C2C(C#N)=C(N)Oc3n[nH]c(-c4ccc5ccccc5c4)c32)c1 (stereo not given)
inactive: Potency [1] | Potency [2] | Potency [4]

CC1CCC2(C(=O)O)CCC3(C)C(=CCC4C5(C)C[C@@H](O)[C@@H](O)C(C)(CO)C5CCC43C)C2C1(C)O (stereo not given in full)
inactive: Potency [1] | Potency [2] | Potency [3] | Potency [4]

C/C=C/C=C/[C@@H]1O[C@](O)([C@H](CC)C(=O)NC/C=C/C=C(\C)[C@@H](OC)[C@@H](C)[C@@H]2O[C@H](/C=C/C=C/C=C(\C)C(=O)c3c(O)ccn(C)c3=O)[C@H](O)[C@@H]2O)[C@H](O)[C@H](O)C1(C)C
inactive: outcome [1] inactive [at 9.29 µM] | outcome [2] inactive [at 9.29 µM] | Potency [3] | Potency [4]

CC(C)=CC1C[C@](C)(O)[C@@H]2[C@H]3CCC4[C@@]5(C)CC[C@H](O[C@@H]6OC[C@H](O)[C@H](O[C@@H]7O[C@H](CO[C@@H]8O[C@H](CO)[C@@H](O)[C@H](O)[C@H]8O)[C@@H](O)[C@H](O)[C@H]7O)[C@H]6O[C@@H]6O[C@@H](C)[C@H](O)[C@@H](O)[C@H]6O)C(C)(C)[C@@H]5CC[C@@]4(C)[C@@]34CO[C@@]2(C4)O1 (stereo not given in full)
inactive: outcome [1] inactive [at 9.29 µM] | activity change, negative = cytotoxicity [2] 9.35% [at 9.29 µM] | Potency [3] | Potency [4]

OCC1=C[C@@H](O)[C@@H]2C=CO[C@@H](O[C@@H]3O[C@H](CO)[C@@H](O)[C@H](O)[C@H]3O)[C@H]12
inactive: Potency [1] | Potency [2] | Potency [3] | Potency [4]

COc1cc(C)c(C(=O)O[C@@H]2[C@H](O)[C@@H](CO)O[C@H]2n2ccc(=O)[nH]c2=O)c(OC)c1
inactive: Potency [1] | Potency [2] | Potency [3] | Potency [4]

COc1ccc(CCC(=O)c2c(O)cc(O[C@@H]3O[C@H](CO)[C@@H](O)[C@H](O)[C@H]3O[C@@H]3O[C@@H](C)[C@H](O)[C@@H](O)[C@H]3O)cc2O)cc1O
inactive: max response [5] 0.724% | outcome [6] | outcome [7] | outcome [8] | max response [9] -0.966% | max response [10] -4.69% | outcome [11] | Potency [1] | Potency [2] | Potency [3] | Potency [4]

C/C=C(\C)C(=O)OC[C@H]1O[C@@H](O[C@H]2[C@@H](O[C@H]3O[C@H](COC(=O)/C(C)=C/C)[C@@H](O)[C@H](O)[C@H]3O[C@@H]3O[C@H](CO)[C@@H](O)[C@H](OC(=O)/C(C)=C/C)[C@H]3O)O[C@H](COC(=O)/C(C)=C/C)[C@@H](O)[C@@H]2O)[C@H](O)[C@@H](O)[C@@H]1O
inactive: outcome [1] inactive [at 9.29 µM] | outcome [2] inactive [at 9.29 µM] | Potency [3] | Potency [4]

CC(C)C1NC(=O)CNC(=O)C2CCCN2C(=O)C(Cc2c[nH]c3ccccc23)NC(=O)CNC(=O)C(Cc2ccc(O)cc2)NC(=O)CNC1=O (stereo not given) (cyclo(GVGYGWP); configuration not given here)
inactive: Potency [1] | Potency [2] | Potency [3] | Potency [4]

C=C(C)[C@@H]1CC[C@]2(CO)CC[C@]3(C)[C@H](CC[C@@H]4[C@@]5(C)CC[C@H](O)C(C)(C)[C@@H]5CC[C@]43C)[C@@H]12
inactive: Potency [1] | Potency [2] | Potency [4]

C=C(C)[C@@H]1CC[C@]2(C(=O)O)CC[C@]3(C)C(CCC4[C@]5(C)C(CC[C@]43C)C(C)(C)[C@@H](O)[C@@H]5C(=O)O)C12 (stereo not given in full)
inactive: Potency [1] | Potency [2] | Potency [3] | Potency [4]

CC[C@@H](Nc1c(Nc2cccc(C(=O)N(C)C)c2O)c(=O)c1=O)c1ccc(C)o1
inactive: Potency [1] | Potency [2] | Potency [4]

CCc1nn(CCO)c(CC)c1Oc1cc(C#N)cc(C#N)c1
inactive: Potency [1] | Potency [2] | Potency [3] | Potency [4]

CC/C=C/C=C/C1(C)OC(CC(CO)OC)=CC1=O (stereo not given)
inactive: Potency [1] | Potency [2] | Potency [3] | Potency [4]

CC(=O)OC1C(CO)OC(O[C@H]2[C@H](OC(=O)[C@]34CCC(C)(C)C[C@H]3C3=CCC5[C@@]6(C)CC[C@H](O[C@@H]7O[C@H](C(=O)O)[C@@H](O)[C@H](O[C@@H]8OC[C@@H](O)[C@H](O)[C@H]8O)[C@H]7O[C@@H]7O[C@H](CO)[C@H](O)[C@H](O)[C@H]7O)[C@@](C)(C=O)C6CC[C@@]5(C)[C@]3(C)C[C@H]4O)O[C@H](C)[C@H](OC3OC(C)C(OC4OCC(O)C(O)C4O)C(O)C3O)[C@@H]2O)C(O)C1O (stereo not given in full)
inactive: outcome [1] inactive [at 9.29 µM] | activity change, negative = cytotoxicity [2] 1.85% [at 9.29 µM] | activity change, negative = inhibition [3] 21.3% [at 19.1 µM] | Potency [4]

C[C@]1(OC(=O)/C=C\c2ccc(O)cc2)C[C@@H](O)[C@]2(O)C=CO[C@@H](O[C@@H]3O[C@H](CO)[C@@H](O)[C@H](O)[C@H]3O)C12 (stereo not given in full)
inactive: Potency [1] | Potency [2] | Potency [3] | Potency [4]

C[C@@H]1O[C@@H](O[C@@H]2\C=C/C=C\C=C/C=C\C[C@H](C)OC(=O)/C=C\[C@H]3O[C@@H]3C[C@H](O)C[C@]3(O)C[C@@H](O)[C@@H](C(=O)O)[C@H](C2)O3)[C@H](O)[C@H](N)[C@@H]1O
inactive: Potency [1] | Potency [2] | Potency [3] | Potency [4]
